From PubChem BioAssay AID686978 (National Center for Advancing Translational Sciences (NCATS), 2013)
About 64,000 (15%) of roughly 420,000 compounds were called active. Not shown: some 27% with an inconclusive outcome. The call rests on the fitted dose curve; in most records, active means well fitted inhibition curve with a large enough effect; inconclusive means small, poorly fitted or top-dose-only effect; inactive means flat fitted curve, though single readings scatter. These entries were drawn from the full list. Entries that show only a call come without a potency.

experiment: qHTS for Inhibitors of human tyrosyl-DNA phosphodiesterase 1 (TDP1): qHTS in cells in absence of CPT; conditions: DT40 Tdp1-/- hTDP1 cells, no CPT, ATP luminescence, 48 h; activity change, negative = growth inhibition: at 46.2 µM (top of the series); further: nearly all actives have a fitted effect of over 55% in size
In short: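 Luminescent ATP content (CellTiter-Glo) served as the growth readout. Knockout chicken DT40 cells expressing human TDP1 were exposed to compounds without camptothecin for a minimum 48 hr at 37 °C.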
Potency means the concentration at half of the fitted maximal effect.

SMILES | Potency
O=C(CS(=O)(=O)c1ccccc1)Nc1ccc(S(=O)(=O)Nc2ccccn2)cc1 | inactive
COc1cc(OC)cc(C(=O)NCC(=O)OCC(=O)NC(C)CCc2ccccc2)c1 (configuration not stated) | inactive
COC(=O)C[C@H]1C=C[C@@H](NS(=O)(=O)c2ccc(C)cc2)[C@@H](CO)O1 | inactive
Cc1ccccc1OCCOc1ccc([N+](=O)[O-])cc1/C=N/n1cnnc1 | 1.46 µM (active)
Cc1ccc(CNC(=O)Cn2cnc3c(NCc4ccccc4)ncnc32)o1 | 8.2 µM (active)
Cc1ccc(-c2nc(-c3cccnc3)sc2CC(=O)Nc2ccc(C)c(Cl)c2)cc1 | 23.1 µM (active)
CC(C)Oc1c(Br)cc(Br)cc1/C=N/NC(N)=S | 5.8 µM (active)
CCOCCCNC(=O)C(NC(=O)c1ccc(=O)[nH]c1)c1ccc(Cl)cc1 (configuration not stated) | inactive
O=C(c1ccccc1-c1ccccc1)N1CCOCC1 | inactive
C[C@@H]1CN([C@@H](C)CO)S(=O)(=O)c2ccc(-c3ccc(C(=O)N(C)C)cc3)cc2O[C@@H]1CN(C)Cc1ccccc1C(=O)O | inactive
COc1ccc(NC(=O)CSc2nnc(C3CC3)n2C)cc1S(=O)(=O)N1CCCCC1 | inactive
CN(CCc1cnn(C)c1)Cc1cn(C)nc1-c1ccccc1F | inactive
CN(c1ccccc1)S(=O)(=O)c1ccc(Cl)c(C(=O)OCC(N)=O)c1 | inactive
CCc1cccc2c(=O)c(C(=O)NCCCOC)c[nH]c12 | inactive
COc1ccc(N2CCN(C(C)=C3C(=O)c4ccccc4C3=O)CC2)cc1 | inactive
COc1ccc(C(=O)N2CCCCC2c2cc(C(=O)Nc3ccc(F)c(Cl)c3)no2)cc1 (configuration not stated) | 23.1 µM (active)
COc1ccc(-c2noc(-c3ccc(N4CCN(c5ccccc5)CC4)c([N+](=O)[O-])c3)n2)cc1OC | 7.31 µM (active)
O=C(CSc1nc2c(c(=O)[nH]1)CN(Cc1ccc3c(c1)OCO3)CC2)Nc1cc(F)ccc1F | inactive
O=C(CCS(=O)(=O)c1cccc2nsnc12)N1CCN(c2ccccc2F)CC1 | inactive
CC(C)C(=O)Nc1nnc(SCC(=O)N2C(C)CCCC2C)s1 (configuration not stated) | inactive
N#CCC(=O)NC1CCC(CC2CCC(NC(=O)CC#N)CC2)CC1 (configuration not stated) | inactive
COC(=O)N1CCC2(CCCN(c3ccncc3)C2)CC1 | inactive
Cc1ccccc1CNC(=O)C(=O)NCC(c1cccs1)S(=O)(=O)c1cccs1 (configuration not stated) | 14.6 µM (active)

SMILES | Potency
CC(C)=CC(=O)Nc1nnc(-c2ccc(F)cc2)s1 | inactive
CC(C)OCCCNc1nc2c(c(=O)n(Cc3ccccc3F)c(=O)n2C)n1C | inactive
COc1ccc(C23NCCN2C(=O)c2ccccc23)cc1 (configuration not stated) | inactive
CCCCNC(=O)Nc1c(C)cc(SC#N)cc1C | 8.2 µM (active)
CN(C)c1nc(N)nc(Cn2nnc(-c3ccc(C(F)(F)F)cc3)n2)n1 | inactive
Nc1ccc(Oc2ccc(Cl)cc2)cc1 | inactive
O=C(CC1SC(N2CCOCC2)=NC1=O)Nc1ccccc1F (configuration not stated) | inactive
COc1ccccc1/C=C/C(=O)NC1CC2CCC1C2 (configuration not stated) | inactive
CCCCN(C(=O)CCNC(=O)NC12CC3CC(CC(C3)C1)C2)c1c(N)n(CCCC)c(=O)[nH]c1=O | inactive
COC(=O)c1ccc(NC(=O)CSc2nnc(CNc3ccc(OC)cc3)n2C)cc1 | inactive
Cc1ccc(COc2ccc(/C=N/NC(=O)CN3CCCCC3)cc2)cc1 | inactive
CCCS(=O)(=O)Nc1cccc(-c2cn3ccsc3n2)c1 | 25.9 µM (active)
CN(C)/C=C/c1c(C#N)c(=O)ncn1Cc1ccccc1 | inactive
COc1ccc(NC(=S)N2CCCC(CO)C2)c(OC)c1 (configuration not stated) | inactive
O=C(O)c1ccc(F)c(S(=O)(=O)Nc2ccccc2)c1 | inactive
COc1ccc(CN2CCN(Cc3ccc(OC)c(OC)c3OC)CC2)cc1 | inactive
CC(C)(C)NC(=O)CN(C(=O)c1csnn1)c1ccccc1-c1ccccc1 | inactive
O=C(NC(=O)N1CCSCC1)c1c(Cl)cccc1Cl | inactive
CCCNC(=O)C1(C)CCN(C(=O)c2ccccc2OC(F)(F)F)C1 (configuration not stated) | inactive
COc1ccc(C2(C)NC(=O)N(CC(=O)c3ccc4c(c3)OCO4)C2=O)cc1 (configuration not stated) | inactive
CCOc1ccc(OCC)c(NC(=O)CN(c2ccc(C)cc2)S(=O)(=O)c2c(C)n[nH]c2C)c1 | 29.1 µM (active)
CCOC(=O)c1c(N)sc2c1CCCC2=O | inactive
O=C(O)c1ccc2c(=O)n3c(nc2c1)/C(=C/c1ccc(Cl)c([N+](=O)[O-])c1)CC3 | inactive

SMILES | Potency
CNC(=O)C[C@H]1C(=O)N(c2ccc(OC)cc2)C[C@@H]1Cc1ccccc1 | inactive
O=C(O)c1ccc(/C=N/NC(=S)NCc2ccccc2)cc1 | inactive
CCC1(CC)C(=O)C2=C3C1[C@H](C(=O)OC)C=C(C(=O)OC)C[C@H]3[C@H]1C(=O)N(Cc3ccccc3)C(=O)[C@H]1[C@H]2C (some centres not stated) | 16.4 µM (active)
CC(=O)N1CCN(C(=O)Nc2cccc(C(F)(F)F)c2)CC1 | inactive
CCCOc1ccc(N2C(=O)CC(N(CCc3ccc(S(N)(=O)=O)cc3)C(C)=O)C2=O)cc1 (configuration not stated) | inactive
Cc1cccc(COc2ccccc2/C=N/Nc2ccc([N+](=O)[O-])cc2)c1 | 20.6 µM (active)
COc1cc(-c2nnc(NC(=O)C3=COCCO3)o2)cc(OC)c1OC | inactive
Cc1cc(C)c(NC(=O)CN2CCOCCOCCOCCOCC2)c(C)c1 | inactive
CCCCn1c(SCC(=O)N2CCC(C(=O)OCC)CC2)nc2cc(S(N)(=O)=O)ccc21 | inactive
CCOC(=O)N1CCN(C(=O)C[C@@H]2C[C@@]3(C(=O)OC)CCCCC=C3N(CCC3=CCCCC3)C2=O)CC1 | 16.4 µM (active)
CCOc1ccc(NC(=O)C/C(C)=N/NC(=O)Cc2cccs2)cc1 | inactive
Cc1ccc(CCn2c3c(c4ccccc42)CN(C)CC3)cn1 | inactive
COc1ccc(-n2c(SC)nc(O)cc2=O)cc1 | inactive
O=C(CCN1C(=O)[C@@H]2Cc3ccccc3CN2C1=O)NCc1ccccc1 | inactive
CCOc1cc2ccccc2cc1C(=O)Nc1ccccn1 | inactive
CSc1ccc(CCNC(=O)C2CCN(c3nnc(-n4cccc4)s3)CC2)cc1 | inactive
CCOc1ccccc1-c1nc(CN2CCC(C(=O)N3CCOCC3)CC2)c(C)o1 | inactive
O=Cc1ccc(OCc2cn3ccccc3n2)cc1 | inactive
O=C(CN1CCN(c2ccc(F)cc2)CC1)Nc1ccccc1 | inactive
COc1cc2c(cc1OC)C(COc1ccc(F)cc1)N(C(=O)c1ccccc1F)CC2 (configuration not stated) | 16.4 µM (active)
O=C(Nc1ccc2c(c1)OCCO2)C1c2ccccc2OCC(=O)N1Cc1ccccn1 (configuration not stated) | inactive
